# The supplement of paper PMC7156485
# ± gives the standard deviation of the averaged measurements.
# System: HCC1569
# Experiment: cell number relative to DMSO (% of DMSO); higher = more cells (less growth inhibition / toxicity)
# Conditions: concentration: 10 µM; 24 h
# Procedure, shortened: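 After 24 h at 37 °C with compounds at 10 µM, in triplicate, HCC1569 and TDF cells were fixed with 3.7% formaldehyde. Immunostaining used a rabbit anti-H1.0 antibody and an AlexaFluor 647 secondary, with DAPI, and six fields per well were imaged at ×10. H1.0 nuclear intensity or cell number is presented as percent of the plate control, from the median of replicates, with HCC1569 values smoothed for positional effects.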
# 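Note: TDF denotes transformed human dermal fibroblasts of mesenchymal origin.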
row,SMILES,cell number
1,COc1cc(/C=C/C(=O)CC(=O)/C=C/c2ccc(O)cc2)ccc1O,66.5
2,CCCCOc1cc(CC2CNC(=O)N2)ccc1OC (stereo not given),101
3,CCOC(=O)C1=CC2(CC)CCCN3CCc4c(n1c1ccccc41)C32 (stereo not given) [Vinpocetine],101 ± 3
4,N[C@H](CCC(=O)NCS(=O)(=O)O)C(=O)O [gamma-D-Glutamylaminomethylsulfonic acid],101
5,COc1cc2c(cc1OC)C1C(=O)c3ccc4c(c3OC1CO2)C=CC(C)(C)O4 (stereo not given) [Degeulin],72.6
6,Cc1ccc(S(=O)(=O)NC(=O)NN2CCCCCC2)cc1 [Tolazamide],101.3 ± 0.45
7,COc1cc2c(cc1OC)C(c1ccccc1)CN(C)CC2.O=C(O)C=CC(=O)O (stereo not given),101
8,CCCC1CC(C(=O)NC(C(C)O)C2OC(SC)C(O)C(O)C2O)N(C)C1 (stereo not given) [Lincomycin],103 ± 1.5
9,O=c1cc(N2CCOCC2)nc2c3ccccc3ccn12,95.2
10,"CN(C)C(=S)NN=C(c1ccccn1)c1ccccn1 [(Z)-di(2-pyridinyl)methanone N,N-dimethylthiosemicarbazone]",75.1
11,CCCCc1nc(Cl)c(CO)n1Cc1ccc(-c2ccccc2-c2nnn[n-]2)cc1.[K+] [Losartan potassium],102
12,O=c1cc(-c2ccccc2)oc2cc(O)cc(O)c12 [Chrysine],101
13,CC1OC(OCC2OC(Oc3cc(O)c4c(c3)OC(c3ccc(O)cc3)CC4=O)C(O)C(O)C2O)C(O)C(O)C1O (stereo not given) [Narirutin],101
14,CC(C)(ON=C(C(=O)NC1C(=O)N2C(C(=O)[O-])=C(C[n+]3ccccc3)CSC12)c1csc(N)n1)C(=O)O (stereo not given) [Ceftazidime],103
15,CC(=O)OC1(C(C)=O)CCC2C3C=C(Cl)C4=CC(=O)C5CC5C4(C)C3CCC21C (stereo not given) [Cyproterone Acetate],107
16,COc1cc(O)c2c(c1)oc(=O)c1c3cc(O)c(O)cc3oc21 [Wedelolactone],91.7
17,CCC(C)(C)c1ccc(CC(C)CN2CC(C)OC(C)C2)cc1 (stereo not given) [Amorolfine],94.1
18,COc1ccccc1OCC(O)CN1CCN(CC(=O)Nc2c(C)cccc2C)CC1.Cl.Cl (stereo not given) [Ranolazine.2HCl],104
19,CCN(CC)CCNC(=O)c1cc(S(C)(=O)=O)ccc1OC.Cl [Tiapride hydrochloride],111
20,CCCNCC(O)COc1ccccc1C(=O)CCc1ccccc1.Cl [(S)-(-)-propafenone hydrochloride],98.4

row,SMILES,cell number
1,O=C(O)CO.[NH2-].[NH2-].[Pt+2] [Nedaplatin],94.6
2,O=[N+]([O-])c1cc(S(=O)(=O)Nc2ccc(O)c3ccccc23)ccc1Cl [4-chloro-N-(4-hydroxy-1-naphthyl)-3-nitrobenzenesulfonamide],85.3
3,CCOC(=O)c1c2c3c(cccc3[nH]c1=O)C(=O)c1ccccc1-2,99.7
4,C1COC(NC(C2CC2)C2CC2)=N1.O=P(O)(O)O [Rilmenidine phosphate],101
5,CCCCCCCCC=CCCCCCCCCC(=O)O [10(E)-Nonadecenoic acid],96.1
6,Nc1ncnc2c1ncn2C1CCCC1 [9-cyclopentyladenine],102
7,CC[C@H](C(=O)Nc1ccccc1N1CCCC1)c1ccccc1 [(2S)-2-Phenyl-N-[2-(1-pyrrolidinyl)phenyl]butanamide],101
8,CCCCCCCCC=CCC=CCC=CCCCC(=O)NCCO [Mead ethanolamide],104
9,CCCCCOc1ccccc1C(O)CC#CCCCC(=O)OC (stereo not given),103
10,CN1CCCN=C1C=Cc1cccs1.O=C(O)c1cc2ccccc2c(Cc2c(O)c(C(=O)O)cc3ccccc23)c1O [Pyrantel Pamoate],94.4
11,C[C@H](C#Cc1ccc(Cc2ccc(F)cc2)s1)N(O)C(N)=O,98
12,NC(=S)NCCCC(N)C(=O)O (stereo not given) [Thiocitrulline],104
13,COc1ccc(CCNCC(O)c2ccc(O)cc2)cc1OC (stereo not drawn) [R(-)-Denopamine],100
14,COc1ccc2c(c1)CC[C@@H]1[C@@H]2CC[C@]2(C)[C@@H](NCCCCCCN3C(=O)C=CC3=O)CC[C@@H]12.O,97.6
15,N#CC(=Cc1ccc(O)c(O)c1)C(=O)NCc1ccccc1,95.2
16,CN(C)CCOc1cc(-c2cn[nH]c2)ccc1NC(=O)C1COc2ccccc2O1 (stereo not given),103
17,CC(C)(C)C1(O)CCN2CC3c4ccccc4CCc4cccc(c43)C2C1.Cl (racemic),105
18,CCC(C)C(=O)OC1CC(C)C=C2C=CC(C)C(CCC3CC(O)CC(=O)O3)C21 (stereo not given) [Lovastatin],99.4
19,Cl.NC(N)=NC(=O)Cc1c(Cl)cccc1Cl [Guanfacine hydrochloride],104
20,CCN(CC)CCNC(=O)c1cc(Cl)c(N)cc1OC.Cl [Metoclopramide hydrochloride],107
